Measured values taken from publication PMC5540273 (PLoS ONE, 2017).

What was measured:
Details in all cases: concentration: 1 μM, replicates: in singlicate; n = 1
RIPK4 = test system: RIPK4
RIPK5 = test system: RIPK5
ROCK1 = test system: ROCK1
ROCK2 = test system: ROCK2
ROS1 = test system: ROS1
[1] = test system: RPS6KA4(Kin.Dom.1-N-terminal)
[2] = test system: RPS6KA4(Kin.Dom.2-C-terminal)
[3] = test system: RPS6KA5(Kin.Dom.1-N-terminal)
[4] = test system: RPS6KA5(Kin.Dom.2-C-terminal)
[5] = test system: T1, RSK1(Kin.Dom.1-N-terminal)
T1 construct: gene RPS6KA1

[6] = test system: T2, RSK1(Kin.Dom.2-C-terminal)
T2 construct: gene RPS6KA1

[7] = test system: T3, RSK2(Kin.Dom.1-N-terminal)
T3 construct: gene RPS6KA3

[8] = test system: T4, RSK2(Kin.Dom.2-C-terminal)
T4 construct: gene RPS6KA3

[9] = test system: T5, RSK3(Kin.Dom.1-N-terminal)
T5 construct: gene RPS6KA2

[10] = test system: T6, RSK3(Kin.Dom.2-C-terminal)
T6 construct: gene RPS6KA2

[11] = test system: T7, RSK4(Kin.Dom.1-N-terminal)
T7 construct: gene RPS6KA6

[12] = test system: T8, RSK4(Kin.Dom.2-C-terminal)
T8 construct: gene RPS6KA6

S6K1 = test system: S6K1
SBK1 = test system: SBK1
SGK2 = test system: SGK2
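Further: KINOMEscan kinase panel screen.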

| Structure (SMILES) | %Inh (RIPK4) | %Inh (RIPK5) | %Inh (ROCK1) | %Inh (ROCK2) | %Inh (ROS1) | %Inh [1] | %Inh [2] | %Inh [3] | %Inh [4] | %Inh [5] | %Inh [6] | %Inh [7] | %Inh [8] | %Inh [9] | %Inh [10] | %Inh [11] | %Inh [12] | %Inh (S6K1) | %Inh (SBK1) | %Inh (SGK2) |
| --- | --- | --- | --- | --- | --- | --- | --- | --- | --- | --- | --- | --- | --- | --- | --- | --- | --- | --- | --- | --- |
| COc1ccc(Nc2nccc(-c3ccc(NC(=O)c4cc5cc(F)ccc5[nH]4)cc3)n2)cc1 [GSK1229496] | 0% | 0% | 18% | 10% | 26% | 0% | 0% | 0% | 0% | 13% | 36% | 0% | 20% | 0% | 0% | 20% | 6% | 1% | 17% | 0% |
| CNC(=O)c1ccc(C)c(-n2c(C)cc(OCc3ccc(F)cc3F)c(Br)c2=O)c1 | 0% | 0% | 0% | 0% | 15% | 67% | 0% | 0% | 0% | 0% | 0% | 0% | 0% | 10% | 0% | 0% | 0% | 0% | 0% | 0% |
| CC(=O)c1c(C)c2cnc(Nc3ccc(N4CCNCC4)cn3)nc2n(C2CCCC2)c1=O | 0% | 0% | 0% | 0% | 0% | 15% | 0% | 0% | 0% | 14% | 0% | 0% | 0% | 0% | 0% | 0% | 1% | 0% | 0% | 0% |
| Cc1ccc(NC(=O)Nc2ccccc2F)cc1-c1ccc(C(=O)Nc2ccncc2)cc1 [GSK1398477] | 30% | 6% | 26% | 0% | 3% | 20% | 0% | 34% | 0% | 23% | 0% | 9% | 6% | 20% | 0% | 0% | 14% | 13% | 28% | 0% |
| COc1ccc(Nc2nccc(NCCNC(=O)Nc3cc(C)ccc3C)n2)cc1 [GSK1379899] | 6% | 0% | 6% | 14% | 5% | 8% | 0% | 49% | 0% | 0% | 0% | 4% | 9% | 0% | 0% | 0% | 0% | 0% | 0% | 0% |
| CNCc1ccc2nc(NC(=O)c3ccc(C(C)(C)C)cc3)cn2c1 | 14% | 11% | 5% | 13% | 9% | 9% | 9% | 0% | 0% | 0% | 8% | 32% | 37% | 1% | 0% | 27% | 7% | 17% | 27% | 12% |
| COc1ccc(CSc2nnc(-c3ccc4ncsc4c3)o2)cc1C(F)(F)F | 0% | 0% | 11% | 0% | 0% | 0% | 5% | 17% | 10% | 0% | 0% | 0% | 0% | 0% | 0% | 0% | 9% | 0% | 0% | 0% |
| CSc1ccc(-c2nc3n(c2-c2ccncc2)CCC3)cc1 [SKF-105561] | 13% | 17% | 23% | 0% | 6% | 6% | 10% | 5% | 0% | 0% | 62% | 0% | 20% | 0% | 35% | 8% | 70% | 0% | 30% | 7% |
| COc1cc2ncnc(Nc3cccc(Br)c3)c2cc1OC.Cl [GI230329] | 5% | 8% | 37% | 33% | 28% | 8% | 0% | 0% | 2% | 0% | 11% | 11% | 5% | 0% | 0% | 0% | 15% | 0% | 16% | 2% |
| CC(=O)c1cccc(NC(=O)NC2CCN(c3ccnc(Nc4ccc(F)cc4)n3)C2)c1 (stereo not drawn) [GSK1379710] | 15% | 4% | 0% | 22% | 3% | 0% | 0% | 0% | 29% | 21% | 14% | 0% | 30% | 17% | 6% | 0% | 21% | 0% | 5% | 0% |
| COC(=O)c1cccc(NC(=O)NC2CCN(c3ccnc(Nc4ccc(F)cc4)n3)C2)c1 (stereo not drawn) [GSK1379725] | 18% | 0% | 0% | 0% | 0% | 0% | 0% | 0% | 16% | 8% | 0% | 5% | 0% | 3% | 0% | 0% | 0% | 0% | 17% | 0% |
| Nc1nccc(-c2c(-c3ccc(F)cc3)ncn2C2CCN(Cc3ccccc3)CC2)n1 [SB-219980] | 7% | 34% | 34% | 0% | 10% | 0% | 0% | 0% | 0% | 0% | 41% | 41% | 0% | 4% | 5% | 30% | 63% | 6% | 35% | 0% |
| Cc1ccc(NC(=O)Nc2ccc(Cl)c(C(F)(F)F)c2)cc1-c1ccc(C(=O)Nc2ccncc2)cc1 [GSK1398470] | 0% | 0% | 0% | 0% | 14% | 0% | 0% | 17% | 0% | 2% | 3% | 5% | 0% | 9% | 14% | 2% | 22% | 15% | 64% | 0% |
| COc1ccc(-c2coc3ccc(-c4nnc(C)o4)cc23)cc1 | 0% | 0% | 0% | 0% | 0% | 13% | 0% | 4% | 4% | 0% | 4% | 0% | 0% | 0% | 8% | 22% | 15% | 0% | 0% | 0% |
| Cc1ccc(NC(=O)c2ccc(Cl)cc2)cc1-c1ccc(C(=O)Nc2ccncc2)cc1 [GSK1398467] | 9% | 0% | 0% | 17% | 8% | 13% | 0% | 17% | 49% | 10% | 0% | 4% | 2% | 8% | 22% | 0% | 10% | 7% | 0% | 0% |
| COc1cccc(C2=C(Nc3cc(Cl)c(O)c(Cl)c3)C(=O)NC2=O)c1 [SB-390767] | 13% | 7% | 11% | 11% | 0% | 5% | 0% | 6% | 18% | 0% | 0% | 11% | 37% | 0% | 0% | 0% | 0% | 20% | 0% | 11% |
| CS(=O)(=O)CCNCc1nc(-c2ccc3ncnc(Nc4ccc(OCc5ccccc5)c(Cl)c4)c3c2)cs1.Cl [GW582764] | 1% | 0% | 45% | 38% | 0% | 17% | 0% | 3% | 0% | 25% | 0% | 15% | 2% | 9% | 0% | 0% | 8% | 6% | 23% | 0% |
| Nc1ncnc2occ(-c3ccc4c(c3)CCN4C(=O)Cc3cc(F)ccc3F)c12 [GSK2645446] | 0% | 12% | 12% | 11% | 2% | 14% | 0% | 2% | 1% | 0% | 0% | 0% | 7% | 0% | 16% | 0% | 15% | 0% | 10% | 0% |
| O=C(Nc1n[nH]c2nc(-c3cccs3)c(Br)cc12)C1CC1 [SB-735297] | 7% | 3% | 0% | 0% | 6% | 0% | 8% | 10% | 4% | 14% | 0% | 22% | 0% | 0% | 0% | 98.9% | 20% | 22% | 11% | 27% |
| CC(C)c1cc(-c2ccc3c(N)n[nH]c3c2)nc(N)n1 [GSK2250882] | 4% | 0% | 28% | 20% | 23% | 13% | 3% | 0% | 25% | 14% | 0% | 18% | 0% | 0% | 5% | 0% | 17% | 0% | 16% | 0% |
| Cc1ccccc1Cn1ccn2c(=O)cc(N3CCOCC3)nc12 [GSK2269905] | 0% | 0% | 0% | 0% | 0% | 23% | 0% | 12% | 0% | 25% | 0% | 9% | 20% | 11% | 0% | 0% | 17% | 0% | 4% | 0% |
